# Rows were chosen to be rich in hits. Some 7% of all compounds tested hit in one or more screens of this group.
# ADAM10 inh: inhibits human ADAM10 | inhibition, % at 7 µM | actives 0.62% (n = 370,000) | O14672 | recombinant ADAM10, EDANS/DABCYL FRET peptide cleavage, 3 h;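 active means inhibition above a per-campaign cutoff equal to the mean of compounds falling between control-based bounds plus 3 SD, cut at about 20% in these data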
# ADAM17 inh: inhibits human ADAM17. P78536. recombinant ADAM17, EDANS/DABCYL FRET peptide cleavage. inhibition, % at 6.95 µM. actives 0.83% (n = 370,000);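 active means inhibition above the mean of compounds lying between control limits plus 3 SD, set per campaign, cut at about 8.5% in these data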
# Target sequence (P78536 215-824 limits assumed): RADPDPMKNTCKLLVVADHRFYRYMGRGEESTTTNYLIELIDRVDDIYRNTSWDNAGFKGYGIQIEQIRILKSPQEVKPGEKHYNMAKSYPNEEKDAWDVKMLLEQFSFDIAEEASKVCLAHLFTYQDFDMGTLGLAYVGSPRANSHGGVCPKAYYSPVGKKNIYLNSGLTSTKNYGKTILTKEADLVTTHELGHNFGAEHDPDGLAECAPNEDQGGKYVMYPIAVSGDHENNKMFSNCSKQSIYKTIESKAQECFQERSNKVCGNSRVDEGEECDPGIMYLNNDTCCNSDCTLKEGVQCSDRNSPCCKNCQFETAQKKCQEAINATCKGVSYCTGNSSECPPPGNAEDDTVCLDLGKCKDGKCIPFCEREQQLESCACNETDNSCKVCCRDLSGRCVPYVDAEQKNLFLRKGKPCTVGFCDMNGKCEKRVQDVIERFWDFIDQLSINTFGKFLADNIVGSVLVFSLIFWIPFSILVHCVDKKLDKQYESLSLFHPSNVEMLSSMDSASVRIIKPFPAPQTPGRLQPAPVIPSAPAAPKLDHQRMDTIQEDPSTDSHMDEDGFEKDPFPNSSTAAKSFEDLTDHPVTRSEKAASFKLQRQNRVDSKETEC
# rCAG binder: binds r(CAG) RNA repeats | actives 1.3% (n = 370,000) | AID 651821 | inhibition, % at 3 µM | r(CAG) RNA repeat, TO-PRO-1 dye displacement fluorescence;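 active means inhibition above the plate cutoff, the mean of all test compounds on that plate plus 3 SD, cut at about 35% in these data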;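 further: higher means more dye released from RNA so lower well fluorescence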
# NR3A LBD binder: modulates the human NR3A ligand-binding domain; NR3A LBD differential scanning fluorimetry, Tm shift; 0% = protein alone, 100% = glycine-bound protein; Tm shift relative to glycine control, % at 25 µM; actives 2.5% (n = 340,000); AID 1259313;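 active means melting temperature shift of at least 10% of the positive control shift, at one fixed dose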
# AHR activator: human AHR activation; P35869; actives 2.5% (n = 320,000); AID 2796; AHR-responsive luciferase reporter cells, luminescence; activation, % at 5 µM; in the data active means activation above about 47%
# proKLK7 act: proKLK7 (human) activation, primary screen. activation, % at 7 µM. actives 0.9% (n = 370,000). P49862. purified proKLK7, EDANS-DABCYL substrate fluorescence; 100% is mature enzyme control, 0% vehicle. AID 652039;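 active means activation above the mean of all tested compounds plus 3 SD, computed per campaign excluding outliers beyond control limits, cut at about 13% in these data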
# A number is an active result; – = inactive; · = no result given.
SMILES,ADAM10 inh,ADAM17 inh,rCAG binder,NR3A LBD binder,AHR activator,proKLK7 act
CCn1cc(C(=O)N[C@@H](C)C(=O)NCCCn2ccnc2)c(=O)c2cc3c(cc21)OCO3,–,–,–,–,–,–
Cc1ccc(/C=C2\SC(=S)N(CCC(=O)NNC(=O)c3ccccc3O)C2=O)cc1,–,–,–,16,–,–
Cc1cccc(/C(N)=N/OC(=O)c2cccc3ccccc23)c1,–,–,–,·,73,–
CN1C(=O)C2(OCC(C)([N+](=O)[O-])CO2)c2ccccc21 (stereo not given),–,–,–,–,–,–
Cc1ccc(NS(=O)(=O)c2sc3ccc(Cl)cc3c2C)cc1,–,–,–,16,–,–
COc1ccc(-c2coc3cc4oc(=O)c(CC(=O)O)c(C)c4cc23)cc1,–,–,–,–,·,–
O=C(Nc1nc2c(Br)cccc2s1)c1ccc2c(c1)OCCO2,–,–,·,·,·,·
O=C(NC1CCCCN(Cc2cccc(C(F)(F)F)c2)C1=O)c1ccc(Cl)c(Cl)c1 (stereo not given),–,–,–,·,·,–
Cc1cccc(C)c1NC1=NC2(CCCCC2)N=C(N)N1,–,–,–,–,–,–
C/C(=N/OCO/N=C(\C)c1ccccc1)c1ccccc1,–,–,–,11,–,–
COC(=O)c1c(O)cc(C(C)(C)C)n(-c2ccccc2)c1=O,–,–,–,18,–,–
CC1CC1C(=O)Nc1nc(-c2cccs2)c(-c2cccs2)s1 (stereo not given),–,–,–,–,78,–
Cc1ccc([N+](=O)[O-])c(OCCN2CCNCC2)c1,–,–,–,–,–,–
Cc1ccc(NC(=O)COc2ccc(/C(N)=N/O)cc2)cc1C,–,–,–,14,–,–
COc1ccccc1OCCn1cc(C=O)c2ccccc21,–,–,–,–,·,–
Fc1ccc(/C=N/NC(=S)Nc2ccc(Cl)cc2)cc1F,–,–,–,–,–,–
O=C(c1ccc(Cl)c(Cl)c1)N1CCC(Oc2cccnc2)CC1,–,–,–,·,·,–
CC(C)[C@H](NC(=O)[C@@H]1Cc2c([nH]c3ccccc23)C2c3ccccc3C(=O)N21)C(=O)N1CCC[C@H]1C(=O)O (stereo not given in full),–,–,–,·,·,–
COc1ccccc1NS(=O)(=O)c1cccc(NC(=O)CCNC(=O)c2ccccc2OC)c1,–,–,–,–,–,–
O=C(Nc1ccc(Cl)cc1F)c1cc(S(=O)(=O)N2CCCCC2)ccc1F,–,–,–,13,–,–
O=C(CSc1nc2ccccc2o1)NCc1ccc2c(c1)OCO2,–,–,–,–,69.9,–
CCn1c(SCc2ccc(C(C)(C)C)cc2)nnc1-c1ccc(C(C)(C)C)cc1,–,–,–,·,·,–
CCOC(=O)c1c(C)n(C)c2ccc(OC)c(NC(=O)CCN3CCSCC3)c12,–,–,–,–,65,–
COc1cc(/C=C/c2nc3ccccc3c(=O)[nH]2)cc(Cl)c1O,–,–,–,27,–,–
COc1cccc(CNC(=O)CSc2nc3ccc(C)cc3[nH]2)c1,–,–,–,–,53,–
SMILES,ADAM10 inh,ADAM17 inh,rCAG binder,NR3A LBD binder,AHR activator,proKLK7 act
O=C(OCC#CCSc1nnc(-c2cccc3ccccc23)o1)c1ccsc1,–,–,·,·,·,·
CC(=O)Nc1cccc(C(C)C2=CCCCC2)c1 (stereo not given),–,–,–,·,·,–
CCOC(=O)[C@@]12CCCC=C1N(CCc1ccc(Cl)cc1)C(=O)[C@H]2CC(=O)NCc1ccccc1,–,–,–,·,·,–
O=C(c1ccc(CS(=O)c2ccccc2Cl)o1)N1CCN(c2ccccn2)CC1 (stereo not given),–,–,–,–,59,–
Cc1cc(C(=O)COC(=O)C2=NNC(=O)CC2)c(C)n1CCc1ccccc1,–,–,–,–,69,–
COC(=O)[C@]12C[C@H](CC(=O)NCc3ccc(OC)c(OC)c3)C(=O)N(Cc3cccc4ccccc34)C1=C[C@H](COCc1ccccc1)O[C@@H]2C,–,–,–,·,·,–
CCCCOCC1CN(CCCC)S(=O)(=O)c2c(cccc2Sc2ccc(OC)c(OC)c2)O1 (stereo not given),–,–,–,·,·,–
CN(Cc1c(C(=O)N/N=C/c2cccc(Cl)c2)nnn1-c1nonc1N)c1ccccc1,–,–,–,21.0,–,–
COc1ccc(C(=O)NC2CCCCC2)cc1OC1CCN(C(C)C)CC1,–,–,–,12.6,–,–
COC(=O)[C@@H](Cc1c[nH]c2ccccc12)NC(=O)c1ccc2c(c1)OCO2,–,–,–,–,–,–
Cc1cccc(-c2cccc3c4c([nH]c23)[C@@H]2C[C@H](N(C)C(=O)Nc3ccccc3)[C@H]([C@H](C)O)CN2CC4)c1,–,–,–,·,·,–
COc1ccccc1NC(=O)Nc1ccc(Cl)c(S(=O)(=O)Nc2ccccc2OC)c1,–,–,–,11,–,–
O=C(Nc1ccccc1)Nc1ccc(NC(=O)c2ccccc2O)cc1,–,–,–,42,–,–
O=C(Cn1c(=S)[nH]c2ccccc2c1=O)NCCc1ccccc1,–,–,–,–,79.0,–
CC(=O)Nc1ccc(NC(=O)c2ccc(NC(=O)c3ccccc3)cc2)cc1,–,–,–,27.9,–,–
CCOC(=O)Cc1csc(NC(=O)Nc2cccc(OC)c2)n1,–,–,–,14,–,–
CCOC(=O)c1c(S(=O)(=O)Nc2ccc(F)cc2C)c(C)n(C)c1C,–,–,–,–,–,–
Cn1c(O)c(/C=N/Nc2ccccc2)c(=O)n(C)c1=O,–,–,–,–,58,–
O=C(O)c1ccc(COc2ccccc2C=C2C(=O)c3ccccc3C2=O)cc1,–,–,–,29.5,–,–
COc1ccc(NS(=O)(=O)c2cc([N+](=O)[O-])ccc2N/N=C/c2c(C)[nH]c3ccccc23)cc1,–,–,–,28,·,–
COc1cccc(C(=O)Nc2cc(S(=O)(=O)N3CCOCC3)ccc2N2CCOCC2)c1,–,–,–,–,·,–
NC(=O)CSc1nnc(-c2ccccn2)n1Cc1ccco1,–,–,–,–,–,–
COc1ccccc1CC(=O)Nc1cc(OC)c(NC(=O)c2ccccc2)cc1OC,–,–,–,–,–,–
COc1ccc2nc(NC(=O)C3CCN(S(=O)(=O)c4cccs4)CC3)sc2c1,–,–,–,–,–,–
CC(C)Oc1ncnc2c1[nH]c1ccccc12,–,–,–,–,–,–
COc1ccc(S(=O)(=O)N2CCCCCC2)cc1N(C)S(=O)(=O)c1ccccc1,–,–,–,12.2,–,–
COc1ccc(Nc2nc(-c3ccccc3)nc3ccccc23)c(OC)c1,–,–,–,–,–,–
CCN(CC)CCNC(=S)N1CCn2c(nc3ccccc32)C1,–,–,–,–,–,–
CN(Cc1ccccc1)C(=O)c1[nH]cnc1C(=O)Nc1ccc(Cl)cc1,–,–,–,–,66,–
NC(=O)N/N=C/c1c(Sc2nnnn2-c2ccccc2)nc2ccccn2c1=O,–,–,–,29,–,–

# Screening results (PubChem BioAssay)
